Reference: PubChem BioAssay (Tox21)
Values joined by “and” are separate entries in the source; they are usually repeats but may differ in a detail not shown here. Equal values may be shown once. Records with an inconclusive call do not appear. A call without a number means that no potency is given here. Active and inactive are the calls of the source. The call rests on the fitted dose curve; in most records, active means well fitted cell-killing curve with a large enough effect in the repeat runs; inconclusive means weak or mixed curves, or effect the other way; inactive means flat fitted curve, though single readings scatter.

Experiment: Nuclear factor erythroid 2-related factor 2/antioxidant responsive element (Nrf2/ARE) small molecule agonists: qHTS cell viability counter screen in human keratinocytes (AID 1919968); further: nearly all actives have a fitted effect of over 55% in size
Details: KeratinoSens HaCaT ARE cells viability, CellTiter-Fluor, 24 h; series mostly up to 92.4 µM
Excerpt: U.S. Tox21 Program National Center for Advancing Translational Sciences [NCATS] Division of Preclinical Innovation [DPI] U.S. Environmental Protection Agency [EPA] National Institutes of Environmental Health Sciences [NIEHS] National Toxicology Program [NTP] U.S. Food and Drug Administration [FDA] Tox21 Assay Overview: Oxidative stress has been implicated in the pathogenesis of a variety of diseases ranging from cancer to neurodegeneration. The antioxidant response element (ARE) signaling pathway plays an important role in the amelioration of oxidative stress. The KeratinoSens (Givaudan, Switzerland) is an in vitro test method which quantifies luciferase induction as a measure of activation of Keap1-Nrf2-antioxidationt/electrophile response element (ARE) dependant pathway in HaCaT human keratinocytes stably transfected with a selectable plasmid. The KeratinoSens assay is a cell-based assay with a reporter cell line to detect potential skin sensitizers by their ability to induce the Nrf2/ARE-response. The activation of the report gene under culture conditions can be detected by ONE-Glo Luciferase Assay System (Promega, Madison, WI). This cell line has been used to screen the Tox21 10K compound library to identify agonists that induce oxidative stress. The cytotoxicity of the Tox21 compound library against the KS-ARE cell line was tested in parallel by measuring the cell viability using CellTiter- Fluor assay system (Promega, Madison, WI) in the same wells.
Tox21 Assay Protocol Summary: HaCaT derived cell line KeratinoSens were dispensed at 1,500 cells/5uL/well in 1536-well white wall/solid bottom plates using a Multidrop Combi (ThermoFisher Scientific, Waltham, MA) dispenser. After the assay plates were incubated at 37 C/5% CO2 for 5 h, 23 nL of compounds dissolved in DMSO, positive controls or DMSO only was transferred to the assay plate by a pintool workstation (Kalypsys, San Diego, CA). The plates were incubated at 37 C/5% CO2 for 23 h, followed by addition of 1uL/well of CellTiter-Fluor reagent into the assay plates using a Flying Reagent Dispenser (Aurora Discovery, San Diego, CA) for cell viability readout that measures cytotoxicity. After 1 h incubation at 37 C/5% CO2 the fluorescence intensity was measured using a ViewLux (PerkinElmer, Shelton, CT) plate reader.
Potency means the concentration at half of the fitted maximal effect.

Structure (SMILES)	Potency
Cc1cc(N)no1	inactive
c1coc(CNc2ncnc3nc[nH]c23)c1	inactive
CNCCCC12CCC(c3ccccc31)c1ccccc12	54.5 µM (active)
COS(=O)(=O)O	inactive
CCC(CO)CO	inactive
CC(=O)CC(C)=O	inactive
O=C[O][Al]([O]C=O)[O]C=O	inactive
CC(C)CCCCCOC(=O)CCS	inactive
CC(N)CN (stereo not given)	inactive
CCCCCC/C(C=O)=C\c1ccccc1	inactive
CC(=O)NCCO	inactive
CCOC(=O)[C@H](CCc1ccccc1)N[C@@H](C)C(=O)N1Cc2ccccc2C[C@H]1C(=O)O	inactive
Nc1nc(N)c2nc(-c3ccccc3)c(N)nc2n1	inactive
c1ccc(CSCc2ccccc2)cc1	inactive
COc1cc(CCC(C)=O)ccc1O	inactive
C1CCC2OC2C1 (stereo not given)	inactive
Nc1ccccc1N	inactive
Cc1cccc(N(C)C(=S)Oc2ccc3ccccc3c2)c1	inactive
CCOC(=O)c1cccc(N)c1	inactive
CCN(CC)C(=O)C1CN2CCc3cc(OC)c(OC)cc3C2CC1OC(C)=O (stereo not given)	inactive

Structure (SMILES)	Potency
C1=C\CC/C=C\CC/C=C\CC/1	inactive
CCCCCCCCCCCCCCCCC	inactive
C#CC(O)CCC (stereo not given)	inactive
CCC1CCCCC1	inactive
CC1=CC[C@@H](C(C)(C)O)CC1	inactive
Oc1c(Cl)ccc(Cl)c1Cl	inactive
CC(C)(C)c1ccc(O)c(O)c1	inactive
c1ccc(CCCc2ccncc2)cc1	inactive
CCOC(=O)N1CCC(=C2c3ccc(Cl)cc3CCc3cccnc32)CC1	68.6 µM (active) and 26.6 µM (active)
CCCN1C=CN(C)C1	inactive
CC(C)C1CCC(O)CC1 (stereo not given)	inactive
NC(=O)c1ccc(N)cc1	inactive
COC(=O)c1ccc([N+](=O)[O-])cc1	inactive
C=CC(=O)OCCOC(=O)C=C	inactive
CCCC=O	inactive
Nc1cc(C(Cl)=C(Cl)Cl)c(S(N)(=O)=O)cc1S(N)(=O)=O	inactive
CC1=CC[C@H](CC=O)C1(C)C	inactive
CCOC=C(C(=O)OCC)C(=O)OCC	inactive
CC(C)(c1cc(Br)c(O)c(Br)c1)c1cc(Br)c(O)c(Br)c1	43.1 µM (active) and 38.5 µM (active)
FC(F)(F)/C(=N\OCC1OCCO1)c1ccc(Cl)cc1	inactive
